PubChem BioAssay (NCI)
About 83,000 compounds went through this panel and 20% of them were active in at least one assay; those are over-represented in the sample as a whole.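 How to read the values: 0–100, growth inhibition (40 = 60% inhibited); 0, no net growth; -100 to 0, cell death (-40 = 40% of starting cells died; -100 = all dead).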 Active and inactive are the calls of the source. The calls were made as follows: active = growth percent below 10; inactive = the rest.

Legend:
Assay in all cases: NCI-60 one-dose screen, 48 h (100 = growth as untreated, 0 = no growth, -100 = all killed)
Details in all cases: 10 µM unless noted
HCT-15 colon = system: HCT-15 colon
HT29 colon = system: HT29 colon
SNB-75 CNS = system: SNB-75 CNS
SNB-19 CNS = system: SNB-19 CNS
U251 CNS = system: U251 CNS
PC-3 prostate = system: PC-3 prostate
SK-MEL-5 melanoma = system: SK-MEL-5 melanoma
UACC-62 melanoma = system: UACC-62 melanoma
LOX IMVI melanoma = system: LOX IMVI melanoma
SK-MEL-28 melanoma = system: SK-MEL-28 melanoma

Measured: growth

Cc1ccc(S(=O)(=O)n2cc(C3C(Cl)C(=O)N3c3ccc(N4CCOCC4=O)cc3)c3ccccc32)cc1 (stereo not given)
inactive: HCT-15 colon 28% | HT29 colon 56.6% | SNB-75 CNS 31.1% | SNB-19 CNS 70.8% | U251 CNS 48.7% | PC-3 prostate 43.5% | SK-MEL-5 melanoma 43.8% | UACC-62 melanoma 51.3% | LOX IMVI melanoma 34.2% | SK-MEL-28 melanoma 69.3%

Cc1ccc(-c2nc(C#N)c(S(=O)(=O)NCCO)o2)cc1
inactive: HCT-15 colon 41.8% | HT29 colon 24.2% | SNB-75 CNS 105% | SNB-19 CNS 88.3% | U251 CNS 74% | PC-3 prostate 61.7% | SK-MEL-5 melanoma 75% | UACC-62 melanoma 60.3% | LOX IMVI melanoma 46.4% | SK-MEL-28 melanoma 70.7%

O=C(CCl)Nc1ccc2c(Nc3cc(O)ccc3Cl)ncnc2c1
active: HCT-15 colon -81.3% | HT29 colon -74.5% | SNB-75 CNS -96.7% | SNB-19 CNS -61.9% | U251 CNS -89.8% | PC-3 prostate -74.4% | SK-MEL-5 melanoma -88.4% | UACC-62 melanoma -68.7% | LOX IMVI melanoma -81.6% | SK-MEL-28 melanoma -66.4%

N#Cc1nc(-c2ccc(F)cc2)oc1S(=O)(=O)N1CCN(c2ccc(F)cc2)CC1
inactive: HCT-15 colon 14% | HT29 colon 65.9% | SNB-75 CNS 87.6% | SNB-19 CNS 96.9% | U251 CNS 86.7% | PC-3 prostate 92% | SK-MEL-5 melanoma 93.1% | UACC-62 melanoma 90.6% | LOX IMVI melanoma 10.3% | SK-MEL-28 melanoma 104%

CCn1c2ccc(O)cc2c2c(C)c3c[n+](C(C)C)ccc3c(C)c21
inactive: HCT-15 colon 67.7% | HT29 colon 54.8% | SNB-75 CNS 49.8% | U251 CNS 13.5% | PC-3 prostate 61% | SK-MEL-5 melanoma 57.1% | UACC-62 melanoma 15.1% | LOX IMVI melanoma 30.9% | SK-MEL-28 melanoma 22.8%
active: SNB-19 CNS 7.71%

COc1ccc2c(c1)c(-c1cc(-c3cn(C)c4ccc(OC)cc34)on1)cn2C
inactive: HCT-15 colon 98.6% | HT29 colon 97.3% | SNB-75 CNS 97.8% | SNB-19 CNS 94.5% | U251 CNS 93.7% | PC-3 prostate 87.9% | SK-MEL-5 melanoma 81.2% | UACC-62 melanoma 90.7% | LOX IMVI melanoma 81.8% | SK-MEL-28 melanoma 94.5%

CCOC(=O)Cn1c(=O)c2c3ccccc3n(C)c2n2nnc(-c3ccccc3)c12
inactive: HCT-15 colon 114% | HT29 colon 89.1% | SNB-75 CNS 105% | SNB-19 CNS 115% | U251 CNS 87.8% | PC-3 prostate 76.1% | SK-MEL-5 melanoma 74.1% | UACC-62 melanoma 72.8% | LOX IMVI melanoma 86.2% | SK-MEL-28 melanoma 86.6%

O=C(CSc1nc2ccc([N+](=O)[O-])cc2[nH]1)Nc1cccc([N+](=O)[O-])c1
inactive: HCT-15 colon 54.4% | HT29 colon 57.6% | SNB-75 CNS 49.5% | SNB-19 CNS 64.2% | U251 CNS 41.5% | PC-3 prostate 44.8% | SK-MEL-5 melanoma 19.7% | UACC-62 melanoma 21.1% | LOX IMVI melanoma 57.8% | SK-MEL-28 melanoma 55.7%

Cc1cscc(C)c1=S
inactive: HT29 colon 19.5% | SNB-75 CNS 108% | SNB-19 CNS 100% | U251 CNS 80% | PC-3 prostate 77% | SK-MEL-5 melanoma 90.2% | UACC-62 melanoma 90% | LOX IMVI melanoma 70.4% | SK-MEL-28 melanoma 120%
active: HCT-15 colon 9.4%

CCN1C(=O)N(CC)C2C1NN=c1s/c(=C3\C(=O)N(CCc4ccccc4)c4ccccc43)c(=O)n12 (stereo not given)
active: HT29 colon 0.473% | SNB-75 CNS -4.86% | SK-MEL-5 melanoma 7.69%
inactive: HCT-15 colon 10.7% | SNB-19 CNS 23.3% | U251 CNS 14.5% | PC-3 prostate 20.5% | UACC-62 melanoma 28.1% | LOX IMVI melanoma 10.9% | SK-MEL-28 melanoma 43.6%

CC/C(Cc1ccccc1)=C(\c1ccc(OCCN2CCCCCC2)cc1)c1ccc(OC(=O)NCc2ccccc2)cc1
inactive: SNB-75 CNS 66.4% | SNB-19 CNS 72.5% | U251 CNS 49.6% | PC-3 prostate 54.8% | SK-MEL-5 melanoma 72.5% | UACC-62 melanoma 75.3% | SK-MEL-28 melanoma 87.2%
active: HCT-15 colon 9.25% | HT29 colon 5.23% | LOX IMVI melanoma 4.35%

O=C(Cn1nnc2ccccc21)Nc1ccc(-c2nc3ccccc3s2)cc1
inactive: HCT-15 colon 91.5% | HT29 colon 101% | SNB-75 CNS 106% | SNB-19 CNS 103% | U251 CNS 89.6% | PC-3 prostate 83.3% | SK-MEL-5 melanoma 74.3% | UACC-62 melanoma 97.1% | LOX IMVI melanoma 84.2% | SK-MEL-28 melanoma 102%

COc1ccc(C2CC(c3ccc(Nc4nc(Nc5ccc(F)cc5)nc(Nc5ccc(F)cc5)n4)cc3)=NN2C(C)=O)cc1 (stereo not given)
inactive: HCT-15 colon 94.4% | HT29 colon 100% | SNB-75 CNS 101% | SNB-19 CNS 85.2% | U251 CNS 84.5% | PC-3 prostate 68.8% | SK-MEL-5 melanoma 71.6% | UACC-62 melanoma 103% | LOX IMVI melanoma 103% | SK-MEL-28 melanoma 110%
